DAX1 inh-1 – inhibits human nuclear receptor DAX1 | actives 0.99% (n = 340,000) | inhibition, % at 6.75 µM | HEK293 Gal4-DAX1 luciferase reporter, luminescence;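 active means inhibition above the mean over all tested compounds plus 3 SD, cut at about 4.2% in these data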;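 further: inhibition shows as a rise in luminescence from relieved DAX1 repression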
Target sequence (P51843 207-470 limits assumed): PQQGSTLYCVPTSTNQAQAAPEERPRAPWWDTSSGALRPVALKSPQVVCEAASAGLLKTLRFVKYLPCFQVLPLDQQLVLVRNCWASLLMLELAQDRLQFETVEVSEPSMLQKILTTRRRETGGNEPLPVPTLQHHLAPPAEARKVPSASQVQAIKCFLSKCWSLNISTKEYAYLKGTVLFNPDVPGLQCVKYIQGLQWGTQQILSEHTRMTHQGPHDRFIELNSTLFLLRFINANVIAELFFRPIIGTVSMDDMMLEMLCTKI
DAX1 inh-2 – blocks DAX1 repression of SF-1 activated StAR promoter | HEK293T StAR-luciferase reporter, SF-1/DAX-1 repression relief | inhibition, % at 6.8 µM | actives 1.1% (n = 370,000) | AID 652010;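 active means inhibition above the mean over all tested compounds plus 3 SD, cut at about 3.6% in these data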;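 further: higher inhibition means more luminescence from relief of DAX-1 repression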
hgDAF12 agonist – hgDAF-12 agonism, primary luciferase screen. AID 687014. activation, % at 6.8 µM. actives 1.8% (n = 370,000). HEK293 GAL4-hgDAF12 UAS-luciferase reporter, agonist luminescence; normalized to butyrate control;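 active means activation above a cutoff set at the mean of all screened compounds plus 3 SD, cut at about 10% in these data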
SMARCA2 activ – activators of SMARCA2 function. MG213 cells, MMTV-luciferase reporter, dexamethasone, overnight. activation, % at 9.1 µM. actives 1% (n = 370,000). AID 652017; in the data active means activation above about 7.8%
hcDAF-12 act – H. contortus DAF-12 activation, primary screen. HEK293 hcDAF-12 lit1-tk-luc reporter, luminescence; 0% DMSO, 100% Δ7-dafachronic acid. actives 1.4% (n = 370,000). activation, % at 6.8 µM;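 active means activation above the mean of all tested compounds plus 3 SD, cut at about 5.5% in these data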
ssDAF12 agonist – activators of S. stercoralis DAF-12 nuclear receptor | HEK293 ssDAF-12/GRIP1 lit1-tk-luc reporter, luminescence; % of 3 µM dafachronic acid response | activation, % at 6.8 µM | actives 1% (n = 370,000);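 active means activation above the mean over all tested compounds plus 3 SD, cut at about 0.9% in these data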
Hits are given with their value; i = inactive; nt = no result shown. Most compounds without a hit are left out; they make up all but 4.8% or so of the library.

SMILES	DAX1 inh-1	DAX1 inh-2	hgDAF12 agonist	SMARCA2 activ	hcDAF-12 act	ssDAF12 agonist
CCN(Cc1ccccc1)C(=O)C1C2C=CC3(CN(Cc4ccccc4)C(=O)C13)O2 (stereo not drawn)	nt	i	i	i	i	i
CCCC(=O)Nc1ccc2c(c1)c1ccccc1n2CC	i	i	i	i	i	i
Cc1ccc2nc(-c3ccncc3)c(NC3CCCC3)n2c1	5.0	i	i	i	i	i
O=C(N/N=C/c1c[nH]c2ccc(Br)cc12)C1CC1	i	i	i	i	i	i
CC(SC(=S)N(C)Cc1cccs1)C(=O)O (stereo not drawn)	i	i	i	i	i	i
CCOC(=O)c1c(O)c(Cl)c(C)[nH]c1=O	i	i	11.8	i	i	i
O=C(Nc1ccc2c(c1)OCCO2)c1cnn(-c2ccccc2)n1	i	4.2	i	i	i	i
CCn1c(=O)c(C(=O)CC#N)c(N)n(Cc2ccccc2)c1=O	4.9	i	i	i	i	i
O=C(Cc1cnc2ncnn2c1)N1CCc2c([nH]c3ccccc23)C1c1ccccc1F (stereo not drawn)	i	i	i	i	i	1.7
Cn1nccc1C(=O)N1CCc2c([nH]c3ccccc23)C1c1ccc(F)cc1 (stereo not drawn)	i	i	i	i	i	1.0
Cc1onc(-c2ccccc2)c1C(=O)NN=Cc1cc(Cl)cc(Cl)c1O	nt	i	i	i	i	i
Cc1ccc(CC(=O)Nc2cc([N+](=O)[O-])ccc2F)cc1	i	i	i	i	i	i
Cc1ccc(S(=O)(=O)NCC(=O)Nc2cccc([N+](=O)[O-])c2)cc1	i	i	i	i	i	1.7
COc1cccc(COC(=O)Nc2ccccc2)c1OC	nt	i	11.9	i	i	i
CC(C)(C)c1ccc(OCCC(=O)Nc2ccc(N3CCOCC3)cc2N2CCOCC2)cc1	i	4.0	i	i	i	i
CC(=O)ON=C1C=CC(=C(C#N)c2ccccc2)C=C1	nt	i	i	i	i	i
O=C(NC1CCCCN(Cc2ccc(Cl)cc2)C1=O)c1ccc(F)c(F)c1 (stereo not drawn)	nt	i	i	i	i	i
O=C(N/N=C/c1c[nH]c2ccccc12)c1cccc(O)c1	i	i	i	i	i	i
COc1cccc(C(=O)NN/C(C)=C/C(=O)C(F)(F)C(F)(F)C(F)(F)F)c1	i	i	i	9.5	i	i
Cc1ccc(-c2nnc(SCC(=O)c3ccc(O)c(O)c3)n2-c2ccc(Cl)cc2)cc1	nt	i	i	i	i	i
CCOC(=O)N1CCN(C(=O)c2cc3c(=O)n(C)c4ccccc4c3n2C)CC1	i	i	i	i	i	i
COC(=O)CSc1nc2cc3c(cc2cc1C#N)OCO3	4.7	3.7	11.9	i	i	i
O=C(c1ccc(F)cc1Cl)N1CCC(Oc2cccnc2)CC1	nt	i	i	i	i	i
O=S(=O)(c1cc2ccccc2s1)n1c(CN2CCOCC2)nc2ccccc21	nt	i	i	i	i	i
COc1ccccc1C(=O)Nc1nnc(SCC(=O)Nc2ccc3c(c2)oc2ccccc23)s1	i	i	i	13.2	i	i
SMILES	DAX1 inh-1	DAX1 inh-2	hgDAF12 agonist	SMARCA2 activ	hcDAF-12 act	ssDAF12 agonist
COc1c(C)cccc1C(=O)Nc1ccc(CN2CCOCC2)cc1	i	i	i	i	6.0	i
Cc1ccnc(NC(=O)c2cc3ccccc3oc2=O)c1	i	i	10.6	i	i	i
O=C(CSc1nnc(-c2cccs2)o1)N1CCCCC1	i	i	12	i	i	i
C#CCSc1nnc(-c2ccc([N+](=O)[O-])cc2)o1	i	i	12	i	i	i
Cc1ccc(C(=O)Nc2ccccc2N2CCCCC2)cc1[N+](=O)[O-]	i	i	i	i	i	i
O=C(/C=C/c1ccccc1)NCC1(c2ccccc2)CCOCC1	5.0	i	i	i	i	i
CC(COc1cccc(C#N)c1)CN1CCC(C(O)(c2ccccc2)c2ccccc2)CC1 (stereo not drawn)	nt	i	i	i	i	i
CCOC(=O)c1nnsc1-c1ccc(-c2snnc2C(=O)OCC)cc1	i	i	i	i	i	i
CC(C)CC(=O)Nc1ccnn1C1CCN(C(=O)c2ccc(Cl)cc2F)CC1	i	i	i	i	i	i
CN1C(=O)C(CC(=O)Nc2ccc(F)cc2)N(Cc2cccs2)C1=S (stereo not drawn)	i	i	i	i	i	9.6
CCOC(=O)[C@]12CCCC=C1N(Cc1cccc3ccccc13)C(=O)[C@H](CC(=O)NCc1cccc3ccccc13)C2	nt	i	i	i	i	i
CNc1nc(N)c([N+](=O)[O-])c(Nc2cccc(OC)c2)n1	nt	nt	i	nt	i	i
N#Cc1ccsc1NC(=O)COC(=O)c1ccc(Br)o1	i	i	i	i	i	i
COC(=O)C1(C)Nc2ccccc2C(=O)N1c1ccccc1OC (stereo not drawn)	i	i	i	i	i	i
CCNC(=S)N1CCN(c2nc(-c3cccc(OC)c3)cs2)CC1	i	i	i	i	i	i
O=C(NCCc1ccc(F)cc1)c1ccc2c(c1)ncn2C1CCCCC1	nt	i	i	i	i	i
CCC[C@H]1[C@@H](NC(=S)Nc2ccccc2Cl)CC[C@@]23CCCN2C(=O)CCC[C@@H]13	nt	nt	i	nt	i	i
O=C(CSc1ccsc1[N+](=O)[O-])NCCc1ccc(Cl)cc1	i	i	i	i	i	i
COc1ccc(-n2c(COc3ccc(Cl)cc3)nnc2SCC(=O)Nc2ccc3c(c2)OCO3)cc1	nt	i	i	i	i	i
CC(C)CN1C(=O)C[C@@]2(C(=O)N(C)c3ccc(NS(=O)(=O)C4CC4)cc32)C1c1ccccc1 (stereo partly drawn)	nt	i	i	i	i	i
COC(=O)C[C@H]1CC[C@@H]2[C@@H](COc3ccc(NC(=O)c4ccno4)cc3C(=O)N2C)O1	nt	i	i	i	i	i
FC(F)(F)c1cc(CNC2CCC23CCC(c2ccccc2)CC3)ccc1Cl (stereo not drawn)	nt	nt	i	nt	i	i
CC1(C)CC(=O)C([N+](=O)[O-])=C(NCCCC(=O)O)C1	4.5	i	i	i	i	i
CCOC(=O)C1=C(C)Nc2nc(C)nn2C1c1ccc(OC)c(OC)c1 (stereo not drawn)	4.6	i	i	i	i	i
C(=C\c1ccccn1)/c1ccccn1	i	i	i	i	i	i
CC(=O)N1CCN(C(=O)CNC(=O)c2ccc(Br)o2)CC1	i	i	i	i	i	i
O=C(NCc1ccncc1)c1cncc(Br)c1	4.4	i	i	i	i	i

Screening results as filed in PubChem BioAssay.
